Laboratory results published in PubChem BioAssay.

Assay: probe aCHRDL2 binding to arrayed compounds – biochemical, biotinylated probe, 635/667 nm fluorescence, primary screen (AID 1100)
Conditions: small-molecule microarray, higher = more signal

Structure (SMILES) | composite z-score
NCCCCCCNC(=O)[C@H]1C[C@H]2C(=O)N3CCC[C@H]3C(=O)N2[C@H]1c1ccc(O)cc1 | 0.134
C[C@H]1NC(=O)C([C@@H](C)OCc2ccccc2)NC(=O)[C@@]23C(=O)N[C@@H](Cc4ccccc4)C2[C@H](C)[C@@]2(C)O[C@H]2C3/C=C/CC/C=C/CNC1=O (stereo partly specified) | -0.298
O=C1O[C@@H](c2ccccc2)[C@@H](c2ccccc2)N2[C@@H](c3ccc(O)cc3)[C@]3(C(=O)Nc4ccc(C#CC5=CCCCC5)cc43)[C@@H](C(=O)Nc3nc4ccccc4s3)[C@H]12 | -0.0516
CC(C)(C)N1CC=CC23O[C@@H]4C=CCCOC(=O)C4[C@H]2C(=O)N(CCCO)[C@@H]3C1=O (stereo partly specified) | -0.0642
CN(C)CCCCNC(=O)[C@H]1C[C@H]2C(=O)N[C@@H](CCCC[N+](C)(C)C)C(=O)N2[C@H]1c1cccc(OCCO)c1 | 0.15
CCCCC(CC)C(O)C1C=CC2C(=O)NC(=O)C2N1Nc1ccccn1 (stereo unspecified) | 0.471
C[N+](C)(C)CCCCCCNC(=O)[C@@H]1C[C@@H]2C(=O)NCC(=O)N2[C@@H]1c1cccc(OCCO)c1 | -0.127
CCCCC=C[C@@H](NC(=O)CCc1ccccc1)c1ccccc1 | -0.0262
C[N+](C)(C)CCCCCCNC(=O)[C@H]1C[C@H]2C(=O)N3CCC[C@H]3C(=O)N2[C@H]1c1cccc(OCCO)c1 | -0.155
COc1cccc(C)c1NC(=O)O[C@H]1[C@H](OC(=O)Nc2ccccc2)[C@H](OC(=O)Nc2ccccc2)[C@@H](OC)O[C@@H]1CO | 0.708
CC(C)NC(=O)[C@@]1(Cc2ccccc2I)c2ccccc2C(=O)N(Cc2ccccc2C(F)(F)F)[C@H]1c1ccc(CO)cc1 | 0.594
